# The list is not random: actives were taken first. Their share in the collection is about 1.7%.
# CFTR F508del cor – CFTR F508del correction in bronchial cells; CFBE cells, YFP halide quenching; stimulated with forskolin plus potentiator P3; % fluorescence drop versus neutral controls; activity (quench increase), % at 7.58 µM; 350,000 compounds, 0.36% hits; AID 720511;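 active = mean added fluorescence quench of at least 8% versus neutral control, with both replicates also reaching 8%; inconclusive = only one of the mean or replicate conditions met; inactive = mean below 8% and not both replicates reaching 8%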;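 note: cells transiently co-express mutant CFTR-F508del with the halide-sensitive YFP; corrector assay measuring rescue of mutant channel to the surface after 24 h compound exposure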
# Vif imaging – blocks HIV Vif function; AID 602346; HEK293T cells, Vif self-association by quenched fluorescence, imaging, 24 h; 340,000 compounds, 0.35% hits; inhibition, % at 7.49 µM; in the data active = inhibition above about 50%, passing the limit was not always enough; inconclusive = no clear call, values can overlap the other calls; inactive = below about 31%
# FGF22 binding – shifts melting point of recombinant human FGF22; 340,000 compounds, 1.5% hits; Q9HCT0; recombinant FGF22 thermal shift, SYPRO orange fluorescence; percent of sucrose octasulfate shift, DMSO zero; activity (Tm shift, normalised), % at 9.99 µM;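 active = mean Tm shift, scaled 0 neutral to 100 positive control, at about 1.3% or above, every replicate too, limit read from the data; inconclusive = no clear call, values can overlap the other calls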
# Target sequence (Q9HCT0 whole entry, looked up): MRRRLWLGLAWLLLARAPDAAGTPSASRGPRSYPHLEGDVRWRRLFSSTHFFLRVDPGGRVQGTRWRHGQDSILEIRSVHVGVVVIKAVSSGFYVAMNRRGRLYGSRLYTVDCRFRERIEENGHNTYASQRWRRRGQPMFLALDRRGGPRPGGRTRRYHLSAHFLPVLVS
# The depositor's hits bear a star; ? = inconclusive; . = no result given.
SMILES,CFTR F508del cor,Vif imaging,FGF22 binding
Cc1cc(C=O)c(C)n1-c1sc2c(c1C(=O)O)CCCC2,.,29,.
COc1cccc(CN(C)C[C@H]2OCc3ccccc3-c3ccccc3C(=O)N([C@H](C)CO)C[C@@H]2C)c1,-1,.,0
CO[C@H]1CC[C@H]2CCN(C)C(=O)CCCN(C)C(=O)c3cccc(C#N)c3OC[C@H]1O2,.,.,0
O=C(NCCOc1ccccc1)c1cc([N+](=O)[O-])ccc1N1CCOCC1,12*,4,0
COc1ccc(-c2ccc3c(c2)C2CC3CCN2Cc2ccc(OC(F)(F)F)cc2)cc1 (stereo not drawn),-3,-2,43*
Cc1ccccc1S(=O)(=O)N[C@@H]1CC[C@@H](CCn2cc(-c3ccccc3)nn2)O[C@@H]1CO,-4,.,0
COc1ccc(C(=O)Nc2cc(OC)c(NC(=O)Nc3ccccc3)cc2OC)cc1,2,73*,0
COC(=O)c1ccc2c(=O)n(Cc3ccco3)c(SCC(=O)Nc3cc(C)on3)nc2c1,-2,53*,0
COc1cc(/C=N/NC(=O)c2cccc([N+](=O)[O-])c2)cc(OC)c1O,0,.,-1
C[C@H]1CCCCO[C@@H](CN(C)C(=O)Nc2ccc(F)cc2)[C@@H](C)CN([C@@H](C)CO)C(=O)c2cc(NS(=O)(=O)c3ccc(Cl)cc3)ccc2O1,2,.,.
CN(C)c1ccccc1C(=O)c1ccccc1N(C)C,.,26,.
COCc1cn(CC[C@H]2CC[C@H](NC(=O)CCN3CCCCC3)[C@H](CO)O2)nn1,2,.,0
COc1ccc(CN(C)C[C@@H]2Oc3ccc(NS(=O)(=O)c4cccs4)cc3CC(=O)N([C@H](C)CO)C[C@@H]2C)cc1,0,.,0
COc1ccccc1C(=O)N1C[C@@H]2[C@H](c3ccccc31)[C@H](CO)N2C(=O)C1CCCC1,2,.,0
O=[N+]([O-])c1c(Nc2ccc(O)cc2)cc(N2CCOCC2)c2nonc12,-1,7,44*
O=c1cc[nH]c2cc(Cl)ccc12,1,.,0
CCC(=O)N(C)C[C@@H]1[C@@H](c2ccc(-c3ccccc3F)cc2)[C@H](CO)N1C(C)=O,1,.,-1
Cc1c(NC(=O)CSc2ccc(Cl)cc2)c(=O)n(-c2ccccc2)n1C,0,-4,44*
Cc1cccc(C(=O)Nc2ccc(O)c3c(=O)cc(-c4ccccc4Cl)oc23)c1,-3,.,45*
CCOc1ccc(NC(=O)COC(=O)c2cc([N+](=O)[O-])ccc2N2CCOCC2)cc1,0,-3,0
NC(=S)NN=Cc1nccc2ccccc12,9.7*,13,0
Cn1c(=O)c2[nH]c(CCNC(=O)c3ccccc3)nc2n(C)c1=O,-5,10,43*
COC(=O)C1=C(C)NC(C)=C(C(=O)OC)C1c1ccco1,0,7,0
COc1cc(/C=C/C(=O)OCC(=O)Nc2cc(S(=O)(=O)N3CCOCC3)ccc2Cl)cc(OC)c1OC,-1,0,1
COCC(=O)Nc1ccc2c(c1)OC[C@H](C)N(C(=O)Cc1ccccn1)C[C@@H](C)[C@H](OC)CN(C)C2=O,0,.,0
SMILES,CFTR F508del cor,Vif imaging,FGF22 binding
COc1ccc(C(=O)Nc2cc(C)on2)cc1[N+](=O)[O-],0,-1,43*
COc1cc2c(cc1OC)CN(CC(=O)Nc1ccccc1C#N)CC2,.,6,.
Cc1ccc(SCCC(=O)Nc2c(C)n(C)n(-c3ccccc3)c2=O)cc1,.,-1,.
C[C@H](CO)N1C[C@H](C)[C@H](CN(C)S(=O)(=O)c2ccc(F)cc2)OCCCC[C@H](C)Oc2ccc(NC(=O)c3ccccc3)cc2C1=O,-2,.,0
CC(C)NC(=O)N(C)C[C@@H]1Oc2c(NC(=O)Nc3ccccc3)cccc2C(=O)N([C@H](C)CO)C[C@@H]1C,0,.,0
COc1ccc2c3c(n(C)c2c1)[C@H](CO)N(C(=O)c1ccc(F)cc1)CC31CN(C)C1,-1,.,0
O=C(N[C@H]1CC[C@@H](CCNC(=O)C2CCCCC2)O[C@@H]1CO)c1ccccn1,0,.,0
COc1cccc(S(=O)(=O)N2C[C@H](O)COC[C@@H]3O[C@@H](CC(=O)Nc4ccccc4)CC[C@H]32)c1,3,.,0
Cc1cccc(NC(=S)NNC(=S)NC2CCCCC2)c1C,1,7,0
Cc1ccc(C(=O)OCC(=O)NC(C)C)cc1S(=O)(=O)N1CCOCC1,1,4,0
O=C(Cc1ccccc1)N1C[C@@H]2[C@H](c3ccccc31)[C@@H](CO)N2C(=O)C1CCCCC1,2,.,0
